Assay results from PubChem BioAssay (Tox21).
Records with an inconclusive call do not appear. Entries that show only a call come without a potency. Calls of active or inactive are those of the source. Calls come from the whole dose curve; as a rule, active = well fitted cell-killing curve with a large enough effect in the repeat runs; inconclusive = weak or mixed curves, or effect the other way; inactive = no such curve, though single readings can be large or run the other way.
Potency is the fitted concentration of half-maximal effect.

Assay: qHTS assay for identifying genotoxic compounds that show differential cytotoxicity against isogenic chicken DT40 cell lines with known DNA damage response pathways - Rev3 mutant cell line (AID 743014); note: nearly all actives have a fitted effect of over 55% in size
Details: chicken DT40 Rev3-/- viability, CellTiter-Glo, 40 h; series mostly up to 68.4 µM
Excerpt: National Center for Advancing Translational Sciences [NCATS]
NIH Chemical Genomics Center [NCGC]
U.S. Environmental Protection Agency [EPA]
National Institutes of Environmental Health Sciences [NIEHS]
National Toxicology Program [NTP]
U.S. Food and Drug Administration [FDA]
DNA repair pathways play a critical role in cellular homeostasis by repairing DNA damage induced by endogenous processes and xenobiotics. Isogenic chicken DT40 cell lines deficient in different DNA repair pathways can be used to identify genotoxic compounds and aid in characterizing the nature of the DNA damage induced. Two DNA repair-deficient cell lines with disrupted genes, Rad54/Ku70 or Rev3, were used to screen the Tox21 10K compound library. Possible genotoxicity was based on the presence of a significant increase in cytotoxicity in one or more of the DNA repair-deficient cell lines compared to that observed in the parental DNA repair-proficient cell line. CellTiter Glo viability assay (Promega, Madison, WI) was used to measure cell viability in these cells after compound treatment. This assay includes the data from the Rev3 mutant cell line.
Tox21 Assay Protocol Summary:
300 DT40 mutant cells in 5 uL/well were dispensed into white, solid-bottom 1536-well plates using a Multidrop Combi (ThermoFisher Scientific, Waltham, MA) dispenser. After the assay plates were incubated at 37 C/5% CO2 for approximately 0.5 hour, 23 nL of compounds dissolved in DMSO, positive controls or DMSO only was transferred into the assay plate by a pintool work station (Kalypsys, San Diego, CA). The assay plates were incubated at 37 C/5% CO2 for 40 hours. After 5 uL per well of CellTiter-Glo reagent was added into each well of the assay plates, the plates were incubated for 30 min at room temperature and the luminescence intensity of the plates was measured using a ViewLux (PerkinElmer, Shelton, CT) plate reader.
With C=C(C)C(=O)OCc1ccccc1 the Potency was “inactive”.
In the case of NS(=O)(=O)c1ccc(NC(=O)CCC(=O)O)cc1, the Potency was “inactive”.
With CC(C)(C)c1n[nH]c(=S)n(N)c1=O the Potency was “inactive”.
For COC(=O)c1ccccc1C(=O)c1ccc(OCCN2CCCCC2)cc1, the Potency was 1.06 µM (active).
With CC(C)C(=O)OCCc1ccccc1 the Potency was “inactive”.
In the case of C[Si](C)(C)C, the Potency was “inactive”.
In the case of COc1ccc2c(c1)C(=O)N(CCc1ccc(S(=O)(=O)NC(=O)NC3CCCCC3)cc1)C(=O)C2(C)C, the Potency was “inactive”.
With O=P(O)(O)OP(=O)(O)O the Potency was “inactive”.
With C=COCCOCCOCCOC=C the Potency was “inactive”.
With CC(C)CCCCOC(=O)c1ccccc1C(=O)OCCCCC(C)C the Potency was “inactive”.
With CC(C)CCCC(C)(C)O the Potency was “inactive”.
In the case of CCCCCCCCC(=O)Cl, the Potency was “inactive”.
For COc1ccc(-c2cc(=O)c3c(O)cc(O[C@@H]4O[C@H](CO[C@@H]5O[C@@H](C)[C@H](O)[C@@H](O)[C@H]5O)[C@@H](O)[C@H](O)[C@H]4O)cc3o2)cc1O, the Potency was “inactive”.
In the case of CN(C)CCOCCO, the Potency was “inactive”.
For CC(C)(C)OC(=O)c1ccc(O)cc1, the Potency was “inactive”.
In the case of O=C(OCc1ccccc1)C(=O)OCc1ccccc1, the Potency was “inactive”.
For CC1=CCC(C(C)C)=CC1, the Potency was “inactive”.
With COCCOC(=O)C1=C(C)NC(C)=C(C(=O)OC(C)C)C1c1cccc([N+](=O)[O-])c1 (stereo not given) the Potency was 26.6 µM (active).
In the case of CCC(C=O)CC, the Potency was “inactive”.
For O=S(=O)(O)c1cc(O)c2ccc(Nc3ccccc3)cc2c1, the Potency was “inactive”.
For CCc1ccc(C=O)cc1, the Potency was “inactive”.
With COc1ccc(S(=O)(=O)N2c3ccc(Cl)cc3[C@@](O)(c3ccccc3Cl)[C@H]2C(=O)N2CCC[C@@H]2C(N)=O)cc1OC the Potency was “inactive”.
In the case of O=S(=O)(O)CCN1CCN(CCO)CC1, the Potency was “inactive”.
With N#Cc1ccc(C(=O)O)cc1 the Potency was 30.6 µM (active).
With Cc1cc(Cl)c(C)cc1Cl the Potency was “inactive”.
With CC(C)N(c1ccccc1)C(C)C the Potency was “inactive”.
For CC(=O)NCCCCCC(=O)O, the Potency was “inactive”.
For COc1ccc(OC)c(Cl)c1, the Potency was “inactive”.
For CCN1CCc2nc(N)oc2CC1, the Potency was “inactive”.
In the case of C[C@@H](Oc1ccc(CNC(=O)c2cccnc2Oc2ccc3c(c2)OCO3)c(F)c1)C(=O)O, the Potency was “inactive”.
With O=C1O[C@@H]2[C@@H](O)[C@H](O)O[C@@H]2[C@H]1O the Potency was “inactive”.
For CCN(C)C(=O)Oc1cccc([C@H](C)N(C)C)c1, the Potency was “inactive”.
In the case of O=C(NCC(O)CO)c1c(I)c(C(=O)NCC(O)CO)c(I)c(N(CCO)C(=O)CO)c1I (stereo not given), the Potency was “inactive”.
With O=C(O)C(=O)Cc1ccccc1 the Potency was “inactive”.
For CC(CO)c1ccccc1 (stereo not given), the Potency was “inactive”.
For CC(=O)Nc1ccc(S(=O)(=O)Cl)cc1, the Potency was “inactive”.
With CCCCCCCCSCC the Potency was “inactive”.
In the case of COc1cc2c(cc1OC)[C@@H]1CC(=O)[C@@H](CC(C)C)CN1CC2, the Potency was 21.1 µM (active).
For c1ccc2nccnc2c1, the Potency was “inactive”.
For C=C(C)C(=O)OCCN(CC)CC, the Potency was “inactive”.
